According to paper PMC4336329 (PLoS ONE, 2015):
Among all 310,000 compounds or so, about 14,000 (4.5%) showed an effect of 50% or more. Effects have a minus sign here. Shown is part of a subset that was picked to be rich in strong results.

Each compound was assayed against human ether-à-go-go-related gene (hERG) potassium channel (human, UniProt Q12809) (assay: primary screen, population patch clamp on CHO cells stably expressing hERG; higher = less effect of the substance).
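Further: peak tail current of the secondary pulse compared with the same well before compound.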

Chain of human ether-à-go-go-related gene (hERG) potassium channel (Q12809 whole entry, looked up): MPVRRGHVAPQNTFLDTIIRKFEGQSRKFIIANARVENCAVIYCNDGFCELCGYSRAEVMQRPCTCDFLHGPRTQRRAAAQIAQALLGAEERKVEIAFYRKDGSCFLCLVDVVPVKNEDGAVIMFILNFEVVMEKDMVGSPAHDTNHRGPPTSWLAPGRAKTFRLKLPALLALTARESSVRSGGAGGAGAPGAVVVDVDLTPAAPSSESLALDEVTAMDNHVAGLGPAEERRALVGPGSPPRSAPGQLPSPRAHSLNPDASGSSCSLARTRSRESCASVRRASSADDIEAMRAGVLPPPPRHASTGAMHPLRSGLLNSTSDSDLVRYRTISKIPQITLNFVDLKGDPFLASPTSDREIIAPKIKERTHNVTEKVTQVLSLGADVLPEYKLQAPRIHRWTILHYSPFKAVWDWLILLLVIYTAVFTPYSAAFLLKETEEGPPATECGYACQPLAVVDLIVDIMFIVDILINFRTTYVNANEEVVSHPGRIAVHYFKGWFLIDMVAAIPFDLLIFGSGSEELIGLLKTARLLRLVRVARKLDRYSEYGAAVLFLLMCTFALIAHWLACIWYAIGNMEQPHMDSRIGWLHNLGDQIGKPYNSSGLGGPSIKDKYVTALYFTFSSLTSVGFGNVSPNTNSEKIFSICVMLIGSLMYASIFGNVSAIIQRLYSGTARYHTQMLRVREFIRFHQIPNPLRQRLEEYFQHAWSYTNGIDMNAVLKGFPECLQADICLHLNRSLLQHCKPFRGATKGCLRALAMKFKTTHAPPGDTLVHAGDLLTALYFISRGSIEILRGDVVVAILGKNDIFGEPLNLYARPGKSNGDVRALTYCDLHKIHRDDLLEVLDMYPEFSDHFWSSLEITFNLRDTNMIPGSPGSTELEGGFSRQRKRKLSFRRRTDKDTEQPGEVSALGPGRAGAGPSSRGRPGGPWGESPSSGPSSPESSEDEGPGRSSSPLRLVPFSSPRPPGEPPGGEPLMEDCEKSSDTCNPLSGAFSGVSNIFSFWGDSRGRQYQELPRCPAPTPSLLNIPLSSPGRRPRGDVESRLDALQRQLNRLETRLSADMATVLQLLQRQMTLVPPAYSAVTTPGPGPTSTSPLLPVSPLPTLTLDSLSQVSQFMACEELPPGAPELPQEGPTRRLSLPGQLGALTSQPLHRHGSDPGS

Row | SMILES | hERG current change (%, negative = inhibition) at 10uM
1 | NS(=O)(=O)c1ccc(CCNC(=S)NC2CCCC2)cc1 | 11.2%
2 | CCOc1ccc(CN2CCN(Cc3cc4ccccc4o3)CC2CCO)cc1 (stereo not drawn) | -80.4%
3 | CCOc1ccc2ccccc2c1/C=N/NC(=O)c1c(C)cc(C)[nH]c1=O | 0.637%
4 | CCCCCC1CC(CC(=O)Nc2nncs2)C(=O)O1 (stereo not drawn) | -8.91%
5 | CCN(CC)C(=O)Cn1cnc2sc(C(=O)Nc3cc(OC)c(OC)c(OC)c3)c(C)c2c1=O | 14.5%
6 | O=C(CNC(=O)c1ccccc1)OCc1nnc(-c2ccc(Cl)cc2)o1 | -10.4%
7 | CCN(CC)C(=S)SCC(=O)Nc1cccc(C(F)(F)F)c1 | -10%
8 | CCCNC(=O)N(CCOC)CC1CCCN(C2Cc3ccccc3C2)C1 (stereo not drawn) | -47.8%
9 | COc1ccc(OC)c(-c2nc(CN3CCCCC3c3cccnc3)c(C)o2)c1 (stereo not drawn) | -1.11%
10 | Cc1c(CN(C)C)c2c(n1Cc1ccccc1)C(=O)c1ccc(Br)cc1-2.Cl | -74.5%
11 | COc1ccc(CNC(=O)Cc2cccs2)cc1 | 15%
12 | O=C(COc1ccc2ccccc2c1)NNC(=O)c1ccc([N+](=O)[O-])cc1 | -1.08%
13 | CCOC(=O)c1c(NC(=O)c2cccs2)sc(C(=O)N(C)C)c1C | -10.9%
14 | Cc1ccc2c(CC(=O)OC3CCOC3=O)coc2c1 (stereo not drawn) | 3.85%
15 | O=C(O)COc1nsnc1N1CCOCC1 | 10.4%
16 | COc1ccc(NC2=CC(=O)CC(C)(C)C2)cc1 | 7.6%
17 | CC(=O)Nc1ccc(S(=O)(=O)N2CCN(Cc3ccncc3)CC2)cc1 | -8.67%
18 | O=C(CSc1nc2ccccc2c(=O)n1-c1ccccc1Cl)Nc1cccc(S(=O)(=O)N2CCOCC2)c1 | -6.76%
19 | COc1ccccc1C(=O)NC(=S)Nc1ccc(N2CCOCC2)c(Cl)c1 | 13.1%

Row | SMILES | hERG current change (%, negative = inhibition) at 10uM
20 | O=C(NCc1ccc(Cl)c(Cl)c1)c1ccc2c(c1)OCO2 | -10.7%
21 | O=C(c1ccc(OC2CCN(CCO)CC2)cc1)N1CCCC1 | 18.1%
22 | CSc1ccc(/C=C(/NC(=O)c2ccccc2)C(=O)NCCCn2ccnc2)cc1 | -60.8%
23 | O=C(Nc1ccc(Br)cc1)c1cnccn1 | -2.9%
24 | O=C(CSc1nc2ccccc2o1)NC(=O)NCc1ccccc1 | 8.99%
25 | Nc1nc(NCCCN2CCOCC2)nc(Nc2ccc(Cl)cc2)c1[N+](=O)[O-] | 7.65%
26 | CCC(C)NC(=S)Nc1ccc2nc(N3CCOCC3)cc(C)c2c1 (stereo not drawn) | 5.86%
27 | CC(C)N1CCN(Cc2ccncc2)CC1CCO (stereo not drawn) | 4.5%
28 | CCC(CC)c1nnc(NC(=O)CCc2ccc(OC)cc2)s1 | 13.1%
29 | CCOc1ccc2nc(N(CCN(C)C)C(=O)c3cc4ccccc4cc3OC)sc2c1.Cl | 1.72%
30 | COc1ccc(CN2CCN(CCC(C)C)C(CCO)C2)cc1Cn1cccn1 (stereo not drawn) | -48.1%
31 | C/C(=N\NC(=O)c1nnn(-c2nonc2N)c1-c1cccs1)c1ccc(C)cc1 | -0.452%
32 | Cc1ccc(S(=O)(=O)NC(=NCC(=O)O)c2ccccc2)cc1 | 2.94%
33 | COc1ccc(OC)c(S(=O)(=O)N2CCN(CC(O)COc3ccccc3)CC2)c1 (stereo not drawn) | -34.7%
34 | COc1ccccc1CNC(=O)C1CC2Cn3c(nc4cc(Cl)c(Cl)cc43)C2N1C (stereo not drawn) | -65.4%
35 | O=C(c1ccco1)N1CCN(c2ncnc3scc(-c4ccccc4)c23)CC1 | -64.5%
36 | CCN(CC)C(=O)c1cccc(-c2ccc(OC)cc2)c1 | -17%
37 | CCOc1cc2c(cc1OCC)-n1cccc1C(c1ccc(OC)cc1)NC2.Cl (stereo not drawn) | -48.1%
38 | CCCc1cnc(NCCNCC(O)COc2ccc(Cl)c(Cl)c2)nc1 (stereo not drawn) | -71.2%

Row | SMILES | hERG current change (%, negative = inhibition) at 10uM
39 | Fc1cccc(Cc2noc(CN3CCSCC3)n2)c1 | 29.1%
40 | CC(C)Cc1nnc(NC(=O)CCC(=O)N2CCN(c3ccc(F)cc3)CC2)s1 | 1.08%
41 | O=C(C1CC1)N1c2ccccc2Sc2ccccc21 | 7.2%
42 | CCN(CC)Cc1c(O)ccc2occ(C(=O)c3ccc(OC)cc3)c12 | -74.2%
43 | O=C(CSc1nc2ccccc2c(=O)n1-c1ccc(F)c(Cl)c1)Nc1cccc(S(=O)(=O)N2CCOCC2)c1 | 21.8%
44 | Cc1ccc(C)c(NS(=O)(=O)c2ccc(NC(=O)CSc3ccc(Cl)cc3)cc2)c1 | 17.8%
45 | Cc1nc(COc2ccc(C(=O)NCc3ccccc3CN3CCCCC3)cc2)cs1 | -52.5%
46 | COc1ccc(C)c2sc(N(CCCN(C)C)C(=O)c3ccc(S(=O)(=O)N4CCc5ccccc5C4)cc3)nc12.Cl | 9.73%
47 | COc1ccccc1-c1cc(C(=O)N/N=C\c2cnn(C)c2C)c2ccccc2n1 | -3.85%
48 | CC(=O)c1ccc(Nc2c3c(nc4ccccc24)CCCC3)cc1 | -53.3%
49 | CCOC(=O)C1(CC2CCCCO2)CCN(Cc2nc(-c3cccs3)oc2C)CC1 (stereo not drawn) | -67.6%
50 | CC1CCN(C2=NN3C(=N)/C(=C\c4ccc(OC(=O)c5ccco5)cc4)C(=O)N=C3S2)CC1 | 12.6%
51 | CCCCc1cc(=O)oc2c(C)c(OCC(=O)N3CCCC3)ccc12 | -64.8%
52 | CCN(CC)S(=O)(=O)c1ccc(Oc2ccccc2)cc1 | -20.7%
53 | FC(F)(F)c1cccc(Nc2nc(N3CCOCC3)nc(N3CCOCC3)n2)c1 | 15.6%
54 | Cc1ccc2c(c1)N(C(=O)CCC(=O)NCc1cccc(F)c1)CCO2 | -5.21%
55 | O=C(NCCO)Nc1ccc(Cl)cc1 | 27.7%
56 | COc1ccc(CN2CCN(C(=O)c3cccs3)CC2)cc1.O=C(O)C(=O)O | -7.86%
57 | COc1cc(OC)nc(NC2OC(=O)c3ccccc32)n1 (stereo not drawn) | 0.248%
